Assay in all cases: NCI-60 one-dose screen, 48 h (100 = growth as untreated, 0 = no growth, -100 = all killed)
Common to all, as to details: 10 µM unless noted

Experiment [1] deals with DU-145 prostate.
In experiment [2] the test system is K-562 leukemia.
The subject of experiment [3] is MALME-3M melanoma.
In experiment [4] the test system is MDA-MB-231 breast.
The subject of experiment [5] is RXF 393 renal.
The subject of experiment [6] is SF-268 CNS.
Experiment [7] has as its system SF-295 CNS.
In experiment [8] the test system is SF-539 CNS.
For experiment [9], the system named is UACC-257 melanoma.
Experiment [10] relates to M14 melanoma.
Experiment [11] deals with HCT-15 colon.
Experiment [12] relates to HT29 colon.
For experiment [13], the system named is SNB-75 CNS.
The subject of experiment [14] is U251 CNS.
The test system of experiment [15] is PC-3 prostate.
The subject of experiment [16] is SK-MEL-5 melanoma.
Experiment [17] has as its system UACC-62 melanoma.
The subject of experiment [18] is LOX IMVI melanoma.
The subject of experiment [19] is SK-MEL-28 melanoma.
Experiment [20] relates to SNB-19 CNS.

About 83,000 compounds went through this panel and 20% of them were active in at least one assay; those are over-represented in the sample as a whole.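 Compound tested at a single concentration for 48 hours in 96-well plates; a percent growth value below 10 was scored as active.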 Values without a mark were called inactive. Active and inactive are the calls of the source.

With `O=c1c2cccc3c(N4CCCC4)ccc(c32)c2nc3ccccc3n12`, the growth in experiment [1] was 78.1%; in experiment [2] it was 76%; in [3] it was 70.4%; in experiment [4], 77.1%; in [5], 103%; in experiment [6], 92%. The growth in experiment [7] is 59.8%; in [8], 91.3%; in experiment [9], 91.8%; in [10], 91.5%; in experiment [11] it was 78.6%; in experiment [12], 77.8%. Besides, the growth in experiment [13] was 73%; in [14], 64.7%; in experiment [15], 67.9%; in experiment [16] it was 64.5%; in experiment [17], 62.6%; in experiment [18] it was 51.7%. In addition, in [19], the growth was 90.9%.

On to `O=S(=O)(Nc1ccc(F)cc1F)c1ccc(-c2cnc(C3CC3)o2)cc1`, for which the growth in experiment [1] was 40.7%; in experiment [2] it was 18.2%; in experiment [3] it was 34.8%; in experiment [4], 53%; in experiment [5], -1.92% (active); in experiment [6] it was 44.6%. The growth in experiment [7] was 30.7%; in experiment [8], 1.19% (active); in experiment [9], 64%; in experiment [10] it was 4.25% (active); in [11] it was 23.7%; in experiment [12], 14%. For the same molecule, the growth in experiment [13] is -13.1% (active); in experiment [14], 26.6%; in experiment [15] it was 42.5%; in experiment [16], 6.16% (active); in experiment [17] it was 27.4%; in experiment [18], 41.5%. The growth in experiment [19] is 63.5%.

On to `Cc1ccc(Nc2cc(N)nc(N)n2)cc1Cl`, for which the growth in [1] is 94%; in experiment [2] it was 74.4%; in experiment [3], 97.7%; in [4], 102%; in experiment [5] it was 97.5%; in experiment [6], 88.7%. In addition, the growth in experiment [7] was 92.3%; in experiment [8] it was 96.7%; in experiment [9], 93.6%; in experiment [10], 93.5%; in [11], 97.1%; in [12], 98.2%. In addition, the growth in experiment [13] was 80.2%; in [14], 97.3%; in [15], 94.2%; in experiment [16] it was 97.5%; in experiment [17] it was 90.8%; in experiment [18], 97.3%. For the same molecule, the growth in experiment [19] is 109%.

For the molecule `COc1ccc2c(c1)N(CCO)C1=C(C(=O)OC1)C2c1cccc(F)c1` (stereo unspecified), the growth in experiment [1] was 10.1%; in experiment [2], 9.63% (active); in [3], 55.7%; in experiment [4], 36%; in experiment [5] it was 31.3%; in [6], 35.5%. For the same molecule, the growth is -15.6% (active) in experiment [7]; -17.3% (active) in experiment [8]; 67.6% in experiment [9]; -1.78% (active) in experiment [10]; 7.3% (active) in [11]; 3.98% (active) in experiment [12]. The growth in [13] is 35.7%; in experiment [14] it was 16.9%; in experiment [15] it was 25.6%; in experiment [16], 12.3%; in experiment [17], 40%; in experiment [19] it was 47.9%.

Turning to `CC(C)=CCCC(C)c1ccc(C)c2c1OCN(CCCCCO)C2` (stereo unspecified), the growth in experiment [1] is 109%; in [2], 31.1%; in experiment [3], 93.6%; in [4], 93.4%; in [5], 90.1%; in experiment [6], 97.5%. The growth in [7] is 110%; in [8], 84.5%; in [9] it was 78.4%; in experiment [10], 84.2%; in experiment [11], 94%; in [12] it was 27.2%. Further, the growth in experiment [13] is 85.6%; in [14], 83.8%; in experiment [15], 66.6%; in [16], 91.7%; in experiment [17], 82.8%; in [18], 77.6%. For the same molecule, the growth in experiment [19] is 115%.

With `COc1ccc(-c2cc(-c3cc(OC)c(OC)c(OC)c3)c(C#N)c(=O)n2CCCCC(=O)NO)cc1`, the growth in [1] was 64.1%; in experiment [2], 32.6%; in experiment [3], 33.1%; in [4], 55.6%; in experiment [5], 53.1%; in experiment [6] it was 87.9%. The growth was 78.7% in experiment [7]; 57.7% in [8]; 71.7% in [9]; 38.4% in [11]; 77.9% in [12]; 25.5% in [13]. Besides, the growth in [20] was 77.5%; in experiment [14], 61.3%; in [15], 61%; in [16], 57.7%; in experiment [17], 60.7%; in experiment [18], 9.19% (active). Further, the growth in [19] was 76.8%.

As for `CCNCCNc1cc(-c2ccc(C(F)(F)F)cc2)c(C#N)c2nc3ccccc3n12`, the growth in experiment [1] is -95.1% (active); in experiment [2], -50.9% (active); in experiment [3], -78.1% (active); in experiment [4] it was -79.8% (active); in [5], -93.9% (active); in [6], -75.3% (active). Moreover, the growth in experiment [7] is -72.5% (active); in experiment [8] it was -88% (active); in experiment [9], -80.2% (active); in experiment [11] it was -75.4% (active); in experiment [12], -61.7% (active); in experiment [13] it was -95.5% (active). For the same molecule, the growth in [20] is -78.1% (active); in experiment [14], -87.1% (active); in [15], -72.6% (active); in experiment [16] it was -91.8% (active); in experiment [17] it was -74.4% (active); in [18], -95.4% (active). Also, the growth in [19] was -86.4% (active).

`NC(Cc1ccc(O)c([N+](=O)[O-])c1)C(=O)O` (stereo unspecified): the growth in [1] was 106%; in experiment [2], 101%; in experiment [3] it was 109%; in experiment [4], 113%; in experiment [5], 108%; in experiment [6], 99.8%. Moreover, the growth in experiment [7] is 117%; in experiment [8], 100%; in [9] it was 99.8%; in experiment [11], 98.5%; in [12] it was 99.1%; in [13], 97.2%. In addition, the growth in experiment [20] is 105%; in experiment [14] it was 97.2%; in experiment [15] it was 90.5%; in experiment [16], 105%; in experiment [17], 103%; in experiment [18], 94.3%. For the same molecule, the growth in experiment [19] was 99.9%.
